Experiment [1] concerns Neuropilin-2 / VEGF-C interaction (human). Kind of experiment: small molecules blocking Neuropilin-2/VEGF-C interaction – biochemical, microplate binding format, z-score (AID 743281). Particulars: microplate NRP2/VEGF-C binding assay; stronger effect = lower value.
Experiment [2] is described as follows: viability loss in pontine glioma line – cell-based, SU-DIPG-XIII, MIPE4.0, CellTiter-Glo, qHTS, dose response (AID 1347061; cut-off not given, nearly all actives have AC50 up to about 37 µM;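 further: cells exposed to compound for 48 hours before readout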). Conditions: CellTiter-Glo ATP luminescence. Background: In ATP-based viability assays light output follows the ATP content of the culture.
Experiment [3] is described as follows: viability loss in pontine glioma line – cell-based, JHH-DIPG-1, MIPE4.0, CellTiter-Glo, qHTS, dose response (AID 1347062; cut-off not given, nearly all actives have AC50 up to about 27 µM;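 on AC50: cells exposed to compound for two days before readout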). Particulars: JHH-DIPG-1 viability, CellTiter-Glo ATP luminescence.
Experiment [4] can be described thus: viability loss in pontine glioma line – cell-based, SU-DIPG-IV, MIPE4.0, CellTiter-Glo, qHTS, dose response (AID 1347063; cut-off not given, nearly all actives have AC50 up to about 30 µM;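 further: compound exposure lasted 48 hours before the viability readout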). Particulars: CellTiter-Glo ATP luminescence.
Experiment [5] is described as follows: growth inhibition of DIPG cells – cell-based, MIPE4.0 library, CellTiter-Glo luminescence, qHTS (AID 1347066; cut-off not given, nearly all actives have AC50 up to about 30 µM;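 further: cells exposed to compound for 48 hours before readout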). Conditions: SU-DIPG-VI viability, CellTiter-Glo ATP luminescence.
Experiment [6] deals with NAD(+) hydrolase SARM1 (Homo sapiens) (UniProt Q6SZW1). The experiment in a line: blocking NAD cleavage by SARM1 SAM-TIR – cell lysate, NAD-Glo luminescence (AID 1508614;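 active means compound whose remaining NAD level is above about 45 nM, limit read from the data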). Particulars: SAM-TIR HEK293T lysate NADase, at 1 µM, stronger effect = higher value.
Chain of NAD(+) hydrolase SARM1 (Homo sapiens) (Q6SZW1 whole entry, looked up, the tested form may be a part): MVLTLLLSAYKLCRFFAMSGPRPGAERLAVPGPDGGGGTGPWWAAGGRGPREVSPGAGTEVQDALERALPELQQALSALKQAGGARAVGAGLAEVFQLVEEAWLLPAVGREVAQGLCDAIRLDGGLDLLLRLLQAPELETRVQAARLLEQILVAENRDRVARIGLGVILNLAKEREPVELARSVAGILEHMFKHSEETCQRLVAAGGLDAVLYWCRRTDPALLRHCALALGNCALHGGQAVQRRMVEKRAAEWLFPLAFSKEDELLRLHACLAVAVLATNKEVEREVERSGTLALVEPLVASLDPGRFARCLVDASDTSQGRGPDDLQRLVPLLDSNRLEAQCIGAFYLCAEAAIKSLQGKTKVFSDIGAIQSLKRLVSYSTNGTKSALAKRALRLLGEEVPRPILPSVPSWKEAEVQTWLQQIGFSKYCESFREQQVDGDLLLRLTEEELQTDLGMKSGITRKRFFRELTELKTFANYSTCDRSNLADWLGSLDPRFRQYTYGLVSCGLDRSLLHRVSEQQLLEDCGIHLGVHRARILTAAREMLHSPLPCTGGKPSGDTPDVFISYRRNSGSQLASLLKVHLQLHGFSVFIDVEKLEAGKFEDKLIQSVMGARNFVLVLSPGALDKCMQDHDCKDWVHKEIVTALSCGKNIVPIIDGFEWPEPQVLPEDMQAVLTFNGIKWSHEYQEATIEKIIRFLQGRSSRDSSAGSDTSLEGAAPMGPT
In experiment [7] the target is Mitogen-activated protein kinase 7 (Homo sapiens) (UniProt Q13164). Kind of experiment: Gal4-ERK5 driven luciferase induction – cell-based, HTS, primary screen (AID 1508626;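 active means luciferase signal above three times the same-plate solvent-only control wells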;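 further: luciferase driven by Gal4-ERK5 fusion binding five Gal4 sites before minimal TATA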). Conditions: HeLa Gal4-ERK5 transactivation, 18 h, at 5 µM, stronger effect = higher value.
Chain of Mitogen-activated protein kinase 7 (Homo sapiens) (Q13164 whole entry, looked up, the tested form may be a part): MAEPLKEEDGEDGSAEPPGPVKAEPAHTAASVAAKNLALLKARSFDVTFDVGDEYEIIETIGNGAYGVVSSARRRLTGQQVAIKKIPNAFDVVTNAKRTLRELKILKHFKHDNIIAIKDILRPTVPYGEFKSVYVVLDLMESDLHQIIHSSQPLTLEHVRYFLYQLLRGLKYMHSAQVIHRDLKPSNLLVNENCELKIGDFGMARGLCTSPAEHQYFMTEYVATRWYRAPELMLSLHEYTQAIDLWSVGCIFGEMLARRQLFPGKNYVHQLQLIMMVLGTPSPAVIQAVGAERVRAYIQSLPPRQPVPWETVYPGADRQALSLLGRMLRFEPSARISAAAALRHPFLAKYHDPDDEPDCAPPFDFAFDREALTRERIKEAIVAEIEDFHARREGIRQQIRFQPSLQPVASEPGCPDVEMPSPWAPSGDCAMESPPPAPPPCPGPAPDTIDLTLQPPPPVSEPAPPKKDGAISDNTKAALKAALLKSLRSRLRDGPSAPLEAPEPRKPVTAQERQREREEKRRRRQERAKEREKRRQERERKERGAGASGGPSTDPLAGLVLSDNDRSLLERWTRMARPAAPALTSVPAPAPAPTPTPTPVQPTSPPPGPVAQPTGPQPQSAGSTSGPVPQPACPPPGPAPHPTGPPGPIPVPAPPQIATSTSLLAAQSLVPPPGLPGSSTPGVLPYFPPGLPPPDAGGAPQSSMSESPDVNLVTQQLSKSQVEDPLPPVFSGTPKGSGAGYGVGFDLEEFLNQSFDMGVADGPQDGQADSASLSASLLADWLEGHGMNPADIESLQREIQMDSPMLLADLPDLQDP
Experiment [8] in a line: galactose survival enhancers in mitochondrial complex I cybrids – cell-based, galactose medium, ATP luminescence, primary screen (AID 1645843;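 active means z-score of at least 1.8 in each of two replicates, scored against plate mean and spread of sample wells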;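 further: positive z means more ATP and so rescue of galactose-driven cybrid death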). Particulars: complex I mutant cybrid cells, 72 h, stronger effect = higher value.
Experiment [9] is described as follows: viability loss in pontine glioma line – cell-based, SU-DIPG-XVII, MIPE5.0, CellTiter-Glo, qHTS, dose response (AID 1347060; cut-off not given, nearly all actives have AC50 up to about 26 µM;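 on AC50: cells exposed to compound for 48 hours before viability readout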). Conditions: CellTiter-Glo ATP luminescence.
The nature of experiment [10]: viability loss in pontine glioma line – cell-based, SU-DIPG-XIII, MIPE5.0, CellTiter-Glo, qHTS, dose response (AID 1347064; cut-off not given, nearly all actives have AC50 up to about 23 µM). Particulars: CellTiter-Glo ATP luminescence.
Experiment [11] in a line: viability loss in pontine glioma line – cell-based, SU-DIPG-XXV, MIPE5.0, CellTiter-Glo, qHTS, dose response (AID 1347065; cut-off not given, nearly all actives have AC50 up to about 26 µM;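 further: cells exposed to compound for 48 hours before ATP readout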). Particulars: CellTiter-Glo ATP luminescence.
Experiment [12] in a line: JHH-DIPG-1 glioma cell viability, MIPE5.0 library, CellTiter-Glo luminescence, qHTS (AID 1347067; cut-off not given, nearly all actives have AC50 up to about 26 µM;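 further: cells exposed to compound for 48 hours before readout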). Conditions: JHH-DIPG-1 glioma viability, CellTiter-Glo ATP luminescence.
Experiment [13] can be described thus: growth inhibition of DIPG cells – cell-based, MIPE5.0 library, qHTS (AID 1347068; cut-off not given, nearly all actives have IC50 up to about 30 µM). Conditions: SU-DIPG-XXV viability.
Experiment [14] can be described thus: blockers of cellular phospholipid synthesis – cell-based, LOPAC library, screen 4, primary screen (AID 1347384). Conditions: animal cells, phospholipid biosynthesis inhibition screen; at 10 µM.
The nature of experiment [15]: compounds altering circadian rhythm period length – cell-based, LOPAC library, luminescence reporter (AID 2774).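 Further: values are relative to mean of DMSO wells on each plate.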 Particulars: circadian reporter cells, at 7 µM, actives lie on both sides.
For experiment [16], the system named is Hepatitis C virus NS3 helicase. Kind of experiment: blockers of NS3h binding to ssDNA – biochemical, fluorescence polarization, LOPAC1280 library, primary screen (AID 687035; in the data active means inhibition above about 37%). Conditions: Purified HCV NS3 helicase, Cy5-dT15 ssDNA binding fluorescence polarization; stronger effect = higher value; concentration not given here.
Experiment [17] in a line: compounds altering Cy5-DNA-NS3h complex signal – biochemical, LOPAC1280, artefact control for HCV NS3 helicase inhibitor project (AID 687037). Particulars: Cy5-DNA-NS3h complex fluorescence interference counterscreen.
Experiment [18] relates to Aerobactin synthetase IucA (Klebsiella pneumoniae). The experiment in a line: inhibition of K. pneumoniae IucA enzyme – biochemical, Tocris library, absorbance (AID 1345561).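 Further: 100% = enzyme without compound and 0% = no enzyme.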 Conditions: purified IucA enzyme assay, absorbance (OD) read-out; stronger effect = lower value;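 tested at 8 µM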.
The nature of experiment [19]: compounds altering HSF1 focus formation in cells – imaging, Selleck Cancer Library (AID 1347162; in the data active means plate-normalised HSF1 focus index below about 0.46). Particulars: human cells, HSF1 nuclear foci imaging, at 10 µM; SSMD: measured here: HSF1 foci SSMD mean; cell count: measured here: cell number; plate-normalised HSF1 focus index: stronger effect = lower value.

Each structure is given as a SMILES string. “And” between values parts separate entries of the source, which are not always exact repeats. Equal entries are not always repeated. Results filed as inconclusive are left out. The source made the active and inactive calls. Unless noted, how the calls were made is not given here. Non-standard residues stand in square brackets, D forms with d. Residues, ends and D or L forms follow the SMILES beside them. pGlu = O=C1CC[C@@H](C(=O)O)N1; Thz = O=C(O)[C@@H]1CSCN1

What is called AC50 is the concentration giving half of the maximal activity seen. Regarding `CN(C)CCc1c[nH]c2ccc(Cn3cncn3)cc12`, the compound was classed as inactive in experiment [1], in experiment [2] and in [5]. Also, the AC50 in [3] and in experiment [4] was 20.9 µM (active) throughout. The remaining NAD in experiment [6] is 10 nM (inactive). In addition, in experiment [7], the luciferase signal is 52 AU (inactive). Moreover, in [8], the z-score is 0.12 (inactive).
For `Cc1cc2c(s1)Nc1ccccc1N=C2N1CCN(C)CC1`, the result in [1], in experiment [9], in experiment [2], in [3], in experiment [10] and in experiment [11] was inactive. The compound was called inactive in experiment [5], in experiment [13] and in experiment [14]. For the same compound, the AC50 in experiment [12] was 1.18 µM (active). Further, the remaining NAD in experiment [6] was 10 nM (inactive). Besides, the luciferase signal in experiment [7] is 136 AU (inactive). Further, the z-score in [8] is -0.17 (inactive) and -0.015 (inactive).
A word on the inhibition: it is the change of the read-out against control, counted positive when it falls. By remaining activity is commonly meant the signal under treatment as a percentage of the control signal. Turning to `CC(C)NCC(O)c1ccc(NS(C)(=O)=O)cc1` (configuration not stated), the period change in [15] is -0.07 h (inactive). Also, in experiment [16], the inhibition is -2% (inactive). Besides, the fluorescence ratio (interference) in [17] was 1 (inactive). Moreover, the z-score in [1] was -0.291 (inactive). Further, in experiment [18], the remaining activity is 91.3% (inactive). The compound was called inactive in experiment [9], in experiment [3], in experiment [4], in [10], in experiment [11] and in experiment [5]. For the same compound, the compound was called inactive in [12], in experiment [13] and in [14]. Also, the remaining NAD in [6] was 10 nM (inactive).
For the compound `CNCC[C@@H](Oc1ccccc1C)c1ccccc1`, the z-score in experiment [1] is 0.0903 (inactive); in [8], -0.26 (inactive). Moreover, in experiment [18], the remaining activity was 96.2% (inactive). For the same compound, in experiment [6], the remaining NAD is 10 nM (inactive). Besides, the luciferase signal in experiment [7] is 64 AU (inactive).
As for `O=C1CC[C@@H](C(=O)N2CSC[C@H]2C(=O)O)N1` ([pGlu]-[Thz]-OH), the z-score in experiment [1] is -0.307 (inactive). Further, the remaining NAD in experiment [6] was 10 nM (inactive).
With `COc1ccc(C[C@H](C)NC[C@@H](O)c2ccc(O)c(NC=O)c2)cc1`, the z-score in experiment [1] is -0.584 (inactive); in experiment [8], -0.475 (inactive). For the same compound, the remaining activity in experiment [18] is 116% (inactive).
For `CC[C@H]1OC(=O)[C@H](C)[C@@H](O[C@H]2C[C@@](C)(OC)[C@@H](O)[C@H](C)O2)[C@H](C)[C@@H](O[C@@H]2O[C@H](C)C[C@H](N(C)C)[C@H]2O)[C@](C)(O)C[C@@H](C)CN(C)[C@H](C)[C@@H](O)[C@]1(C)O`, the compound was called inactive in [9], in experiment [3], in experiment [4], in experiment [10], in experiment [11] and in [5]. Besides, the compound was called inactive in experiment [12] and in experiment [13]. Further, the remaining NAD in experiment [6] is 10 nM (inactive). In addition, in experiment [7], the luciferase signal is 20 AU (inactive). The z-score in experiment [8] was 1.2 (inactive).
As for `CN/C(=C\[N+](=O)[O-])NCCSCc1csc(CN(C)C)n1`, the z-score in experiment [1] was 0.209 (inactive). The remaining NAD in experiment [6] is 10 nM (inactive).
`C[C@@H](c1ncncc1F)[C@](O)(Cn1cncn1)c1ccc(F)cc1F`: the z-score in experiment [1] is 1.15 (inactive); in [8], 0.365 (inactive). For the same compound, the compound was called inactive in [2], in experiment [4], in experiment [11], in experiment [5], in experiment [12] and in experiment [13]. Besides, the result in experiment [14] was inactive. The remaining NAD in [6] is 10 nM (inactive).
For the compound `COc1ccc2[nH]c(S(=O)Cc3ncc(C)c(OC)c3C)nc2c1` (configuration not stated), the compound was called inactive in experiment [1], in experiment [12] and in experiment [13]. Also, the z-score in [8] is 0.665 (inactive).
Consider `O=C(c1ccc(OCCN2CCCCC2)cc1)c1c(-c2ccc(O)cc2)sc2cc(O)ccc12`, for which the period change in experiment [15] was 0.135 h (inactive). Also, the inhibition in [16] was -6% (inactive). Besides, in experiment [17], the fluorescence ratio (interference) was 0.9 (inactive). In [18], the remaining activity is 120% (inactive). Also, the result in experiment [9], in experiment [12] and in [14] was inactive. The same compound displayed an SSMD in experiment [19] of 2.22. Besides, in [19], the cell count was found to be 6850. Besides, the plate-normalised HSF1 focus index in experiment [19] is 1.11 (inactive). Moreover, the remaining NAD in [6] is 10 nM (inactive). Moreover, the luciferase signal in experiment [7] is 76 AU (inactive).
Turning to `CC(Cc1ccc(O)c(O)c1)(NN)C(=O)O` (configuration not stated), the compound was classed as inactive in experiment [9], in [2], in experiment [3], in experiment [4], in experiment [10] and in [11]. For the same compound, the result in experiment [5] and in experiment [12] was inactive. The z-score in experiment [8] was -1.27 (inactive).
Take `COC(=O)C[C@](O)(CCCC(C)(C)O)C(=O)O[C@@H]1C(OC)=C[C@]23CCCN2CCc2cc4c(cc2[C@H]13)OCO4`: in experiment [1], the compound was called inactive. Also, in [18], the remaining activity was 98.2% (inactive). The z-score in experiment [8] was -0.84 (inactive).
For `CC(CCCCC(=O)Nc1ccc(C(F)(F)F)cc1)NCCc1cnc[nH]1` (configuration not stated), the z-score in experiment [1] was -0.258 (inactive); in experiment [8], 0.675 (inactive) and -0.77 (inactive). Also, the remaining activity in experiment [18] was 92.5% (inactive).
Consider `CC(C)(S)C(N)C(=O)O` (configuration not stated), for which the z-score in experiment [8] is -0.255 (inactive).
With `CN1CC(=O)N2[C@H](c3ccc4c(c3)OCO4)c3[nH]c4ccccc4c3C[C@@H]2C1=O`, in experiment [1], the z-score was 1.08 (inactive). Moreover, the outcome in [9], in experiment [2], in experiment [3], in experiment [4], in [10] and in [11] was inactive. Further, the compound was classed as inactive in [5], in [12] and in experiment [13]. The remaining NAD in experiment [6] was 10 nM (inactive). Also, the luciferase signal in experiment [7] was 40 AU (inactive).
`O=C1CN2Cc3c(ccc(Cl)c3Cl)N=C2N1`: the call in experiment [1], in [9], in experiment [2], in experiment [3], in [10] and in experiment [11] was inactive. The compound was classed as inactive in experiment [12] and in experiment [13]. In addition, the SSMD in experiment [19] was 2.08 and 2.35. Also, the cell count in experiment [19] is 7390 and 7000. The plate-normalised HSF1 focus index in experiment [19] was 1.08 (inactive) and 1.14 (inactive). The remaining NAD in experiment [6] was 10 nM (inactive). In addition, the luciferase signal in experiment [7] is 40 AU (inactive). For the same compound, in [8], the z-score was 0.465 (inactive) and 0.535 (inactive).
`COc1nc(C)nc(Cl)c1NC1=NCCN1`: the period change in experiment [15] was -0.08 h (inactive). For the same compound, in [16], the inhibition is -4% (inactive). Further, the fluorescence ratio (interference) in experiment [17] was 0.9 (inactive). The z-score in experiment [1] is -0.63 (inactive); in experiment [8], 0.36 (inactive) and 1.01 (inactive) and 0.165 (inactive). In addition, the remaining activity in experiment [18] was 93.9% (inactive). Besides, the AC50 in [9] is 23.5 µM (active). Further, the outcome in experiment [2], in [3], in experiment [4], in [10], in experiment [11] and in [5] was inactive. Also, the compound was classed as inactive in [13] and in experiment [14].

For the origin of these results see PubChem BioAssay.
